# Measured values as given in PubChem BioAssay AID743291 (Broad Institute, 2014).
# Entries with a potency or affinity are not part of this list. Activity calls are given as the source filed them.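 How the source made its calls: active means signal drop with fitted half-maximal dose at most twice the top valid dose, active in every repeat; inconclusive means repeats disagree, or flat partial inhibition, or poor fit; inactive means inactive in every repeat, including opposite effects.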
# Biological target: Caspase-3 (Homo sapiens) (UniProt P42574)
# Assay: human caspase-3 protease activity blockade – biochemical, fluorescence, cherry-picked samples, selectivity assay for caspase-6 allosteric inhibitor project, dose response (AID 743291)
# Conditions: Recombinant caspase-3, Z-DEVD-R110 cleavage fluorescence; series mostly up to 35 µM
# Chain of Caspase-3 (Homo sapiens) (P42574 whole entry, looked up): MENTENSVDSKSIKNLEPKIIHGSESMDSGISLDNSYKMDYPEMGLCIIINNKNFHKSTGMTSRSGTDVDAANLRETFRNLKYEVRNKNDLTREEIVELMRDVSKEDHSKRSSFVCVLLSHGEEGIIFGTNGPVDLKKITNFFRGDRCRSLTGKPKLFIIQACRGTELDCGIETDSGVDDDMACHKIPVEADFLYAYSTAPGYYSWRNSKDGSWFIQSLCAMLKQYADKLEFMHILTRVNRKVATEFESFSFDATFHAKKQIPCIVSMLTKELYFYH
smiles,measurement,value
CN1CCc2cc3c(c4c2C1Cc1ccccc1-4)OCO3 (stereo unspecified),outcome,inactive
